According to PubChem BioAssay (NCATS):
Results filed as inconclusive are left out. Where a call stands in place of a potency, no number is given. Calls of active or inactive are those of the source. Calls come from the whole dose curve; as a rule, active = well fitted curve in the direction sought with a large enough effect; inconclusive = small, poorly fitted or top-dose-only effect, or another doubt; inactive = no such curve, though single readings can be large; an effect the other way counts as inactive or inconclusive.

How the values were obtained:
[1] = biological target: Aldehyde dehydrogenase, mitochondrial (Homo sapiens) (UniProt P05091); experiment: qHTS for Inhibitors of the Aldehyde Dehydrogenase Family (ALDH2) Primary screen (AID 2061308); settings: ALDH2 enzyme inhibition qHTS, 1536-well; series mostly up to 56 µM; note: nearly all actives have a fitted effect of over 55% in size
[2] = biological target: Retinaldehyde dehydrogenase 3 (Homo sapiens) (UniProt P47895); experiment: qHTS for Inhibitors of the Aldehyde Dehydrogenase Family (ALDH1A3) Primary screen (AID 2061315); settings: ALDH inhibition qHTS; series mostly up to 56 µM

Structure (SMILES) | Potency [1] | Potency [2]
COc1ccc(CC(=O)Nc2ccc(S(=O)(=O)Nc3cc(C)on3)cc2)cc1C | inactive | inactive
O=C(COC(=O)CNC(=O)c1ccccc1Cl)Nc1ccccc1Cl | inactive | inactive
O=C(OCC#CCSc1nnc(-c2cc3ccccc3cc2O)o1)c1ccc(F)cc1 | inactive | inactive
O=C(Nc1nnc(-c2ccco2)o1)c1ccc(Cl)c(Cl)c1 | inactive | inactive
NC(=O)C1CCN(c2nc(-c3ccc(Br)cc3)cs2)CC1 | inactive | inactive
Cc1ccc(C2=NN(CC(=O)NCCc3ccccc3)C(=O)C2)cc1 | inactive | inactive
COc1cc([C@H]2O[C@H](c3cc(OC)c4c(c3)OCO4)[C@H](C)[C@H]2C)cc(OC)c1OC | inactive | inactive
COC(=O)c1sc2c(c1-c1nc3ccccc3s1)CCNC2 | inactive | inactive
Cc1cc(N[S+](=O)([O-])c2cc3c(cc2Cl)NC(=O)CO3)ccc1Br | inactive | inactive
NC(=O)C1CCN(c2nc(-c3ccc(C(F)(F)F)cc3)cs2)CC1 | inactive | inactive
CCC(C(=O)NC(=O)NC(C)=O)c1ccccc1 (centres undefined) | inactive | inactive
Cc1ccc(S(=O)(=O)n2cc(C(=O)Nc3nc(-c4ccccc4)cs3)c3ccccc32)cc1 | inactive | inactive
CC(C)(C)OC(=O)Cc1nnc(C(C(=O)OCc2ccccc2)c2ccccc2)o1 (centres undefined) | inactive | inactive
O=C1c2ccccc2C(=O)N1Cc1ccncc1 | inactive | inactive
COc1ccc(N2Cc3cccc(C(=O)O)c3C2=O)cc1OC | inactive | inactive
C=C1C[C@]23C[C@@]1(O)CC[C@H]2[C@@]12C=C[C@H](O)[C@@](C)(C(=O)O1)[C@H]2[C@@H]3C(=O)O | inactive | inactive
CCCCNc1nc(C)nc2c1nc(-c1ccccc1)n2CCCCN(CC)CC | inactive | inactive
COC(=O)c1ccccc1NC(=O)c1ccccc1OC(F)F | inactive | inactive
Cc1ccc(-c2cc(C(=O)Nc3ccc(S(=O)(=O)N(C)C)cc3)c3ccccc3n2)cc1C | inactive | inactive
COCCNc1cc2c(cc1[S+](=O)([O-])Nc1ccc(C)c(C)c1)CCC(=O)N2 | inactive | inactive
CCOC(=O)c1cccc(-n2cnc(/C=C3\NC(=O)N(CC(=O)OC(C)(C)C)C3=O)c2)c1 | inactive | inactive

Structure (SMILES) | Potency [1] | Potency [2]
O=[S+]1([O-])N=C(Oc2cccnc2)c2ccccc21 | inactive | inactive
O=S1(=O)N=C(Oc2ccccc2C(F)(F)F)c2ccccc21 | inactive | inactive
Cn1c2cc(B(O)O)sc2c2cnn(Cc3c(F)cccc3Cl)c(=O)c21 | inactive | inactive
Clc1ccc2ncc(-c3cccc(NC4CCNC4)n3)n2c1 (centres undefined) | inactive | inactive
CC(C)(C)OC(=O)CC(=O)NNC(=O)c1nc2ccccc2[nH]1 | inactive | inactive
COc1ccc(CNc2ccc(S(=O)(=O)Nc3nccs3)cc2)c(O)c1 | inactive | inactive
O=C(OCC#CCSc1nnc(-c2cccc3ccccc23)o1)c1ccc(F)cc1F | inactive | inactive
Cc1ccc2nsnc2c1S(=O)(=O)Nc1cccc2cccnc12 | inactive | inactive
COc1ccc(OC)c(C(=O)Nc2nc(-c3ccccc3)cs2)c1 | inactive | inactive
COC(=O)N[C@H](C(=O)N1[C@@H]2CC[C@@H](C2)[C@H]1c1nc2ccc(-c3ccc4c(c3)C(F)(F)c3cc(-c5cnc([C@@H]6CCC7(CC7)N6C(=O)[C@@H](NC(=O)OC)C(C)C)[nH]5)ccc3-4)cc2[nH]1)C(C)C | inactive | inactive
CN(C(=O)Nc1ccc2ccccc2c1)c1nnc(-c2ccncc2)s1 | inactive | inactive
CCOc1ccc(C(=O)Oc2ccc(-c3nc4ccccc4[nH]3)cc2)cc1Cl | inactive | inactive
Nc1nc(Nc2cc(F)cc(F)c2)nc(NC2CCCC2)n1 | inactive | inactive
CC(C)(N)C(=O)Nc1ccc(Cl)cc1C(=O)c1ccc[nH]1 | inactive | inactive
O=C(NCc1ccccc1)n1cc(P(=S)(c2ccccc2)c2ccccc2)c2ccccc21 | inactive | inactive
O=C(OCC#CCSc1nnc(-c2cccc3ccccc23)o1)c1cc2ccccc2o1 | inactive | inactive
Cc1ccccc1C(=O)N1CCc2cc(-c3nc(NC(=O)Cc4ccccc4)sc3C)ccc21 | inactive | inactive
COc1ccc(-c2nnc3n2N=C(c2ccc(OC)c(OC)c2)CS3)c(OC)c1 | inactive | inactive
O=C(OCC#CCSc1nnc(-c2ccc(F)cc2)o1)c1ccc(F)cc1 | inactive | inactive
O=C(NCc1ccc(F)cc1)n1c(-c2ccccc2)c(P(=S)(c2ccccc2)c2ccccc2)c2ccccc21 | inactive | inactive
Cc1ccc(S(=O)(=O)Nc2cnccc2C(=O)Nc2nc(-c3cc4ccccc4o3)cs2)cc1 | inactive | inactive

Structure (SMILES) | Potency [1] | Potency [2]
Cc1ccccc1-c1nc(NCc2cccs2)c2ccccc2n1 | inactive | inactive
Cc1cc2c(s1)c1cnn(Cc3ccccc3F)c(=O)c1n2Cc1ccccc1F | inactive | inactive
CCCn1c(-c2ccc(F)cc2)nc2c(NCC(C)(C)CN(C)C)nc(C)nc21 | inactive | inactive
COc1ccc(C(CC(=O)N2CC(C)CC(C)C2)c2c(O)cc(OC)cc2OC)cc1 (centres undefined) | inactive | inactive
O=C(Nc1ncc(Cc2ccc(C(F)(F)F)cc2)s1)c1cnc(-c2ccccc2)[nH]1 | inactive | inactive
Oc1ccc(COC2CCCC2)c2cccnc12 | inactive | inactive
O=C(Nc1ccc(Cl)c([N+](=O)[O-])c1)Nc1cccc(-c2ccncc2)n1 | inactive | inactive
COc1ccc(COc2ccc(-c3nc4ccccc4[nH]3)cc2)cc1OC | inactive | inactive
CC1OC2O[C@H]3[C@@H](OCC(O)[C@H]3O)OC(=O)C34CCC(C)(C)CC3C3=CCC5C6(C)CC(O)C(OC7OC(CO)C(O)C(O)C7O[C@@H]7OC[C@H](OC(=O)CC(C)(O)CC(=O)OC1C(OC1OCC(O)C(O)C1O)C2O)[C@@H](O)[C@H]7O)C(C)(CO)C6CCC5(C)C3(C)CC4 (some centres undefined) | inactive | inactive
Cc1ccc(OCCn2c(CCNC(=O)CCN3CCCCC3)nc3ccccc32)cc1 | inactive | inactive
O=C(O)c1ccncc1Nc1nn(CCN2CCC(F)(F)CC2)c2ccc(F)cc12 | inactive | inactive
Cc1cc(C)nc(NC(=S)N2CCN(c3ccc(Cl)cc3S(C)(=O)=O)CC2)c1 | inactive | inactive
COc1ccc2cc3c(NC(=O)c4ccco4)nn(C)c3nc2c1 | inactive | inactive
COc1ccc(C(=O)Nc2nnc(-c3ccco3)o2)cc1OC | inactive | inactive
Cc1cccc(CNc2ccnc(-c3cc(C(F)(F)F)cc(C(F)(F)F)c3)n2)c1 | inactive | inactive
CO[C@H]1C[C@@H]2CC[C@@H](C)[C@@](O)(O2)C(=O)C(=O)N2CCCC[C@H]2C(=O)O[C@H]([C@@H](C)C[C@@H]2CC[C@@H](O)[C@H](OC)C2)CC(=O)[C@H](C)/C=C(\C)[C@@H](O)[C@@H](OC)C(=O)[C@H](C)C[C@H](C)/C=C/C=C/C=C/1C | inactive | inactive
FC(F)(F)c1cccc(N2CCN(C(=S)Nc3ccncc3)CC2)c1 | inactive | inactive
Cc1nc(-c2ccccc2)oc1-c1ccc2ncnc(NCCc3cnc[nH]3)c2c1 | inactive | inactive
Cc1ccc(S(=O)(=O)Nc2cc(C)ccc2C(=O)Nc2nc(-c3ccccc3)cs2)cc1 | inactive | inactive
C(=Nc1cccnc1)c1cccs1 | inactive | inactive
CCOC(=O)c1ccc(-c2ccc3ncnc(NCc4csc(C)n4)c3c2)o1 | inactive | inactive

Structure (SMILES) | Potency [1] | Potency [2]
O=C(CNC(=O)c1ccccc1)OC(CCc1ccccc1)C(=O)Nc1cc(C(F)(F)F)ccc1Cl (centres undefined) | inactive | inactive
COC(=O)C(CC1(O)c2ccccc2N2C(=O)C(C)(C)N(O)C21)n1cnc2ccccc2c1=O (centres undefined) | inactive | inactive
C=CCNc1oc(-c2cccnc2)nc1C#N | inactive | inactive
CC(C)(C)c1ccc(C(=O)NCC(=O)OC(C(=O)Nc2cc(C(F)(F)F)ccc2Cl)c2ccccc2)cc1 (centres undefined) | inactive | inactive
CCOC(=O)c1cccc(NC(=O)Nc2nnc(-c3ccncc3)s2)c1 | inactive | inactive
Cc1cc(C)nc(NC(=S)N2CCN(c3ccc(C(F)(F)F)cc3C(F)(F)F)CC2)c1 | inactive | inactive
Fc1cc(Nc2nc(-c3ccncc3)nc3ccccc23)ccc1-c1ccncc1 | inactive | inactive
N#CN1CCC(NC(=O)c2cccc(F)c2)CC1 | inactive | inactive
COc1cc(O)c(C(CC(=O)N2CCCCCC2)c2ccc3c(c2)OCO3)c(OC)c1 (centres undefined) | inactive | inactive
COCCNc1nc(C)nc2c1nc(-c1ccccc1)n2CCN1CCCCC1 | inactive | inactive
COCCNc1nc(C)nc2c1nc(-c1ccccc1)n2CCN(C)C | inactive | inactive
O=S(=O)(Nc1nccs1)c1ccc(NCc2ccccc2O)cc1 | inactive | inactive
O=C1CCCC2=C1C1(CCCC1)N=C(Nc1nc3cc(Cl)ccc3o1)N2 | inactive | inactive
COc1ccc([C@H]2[C@H](c3ccccc3)C(=O)N2Cc2ccccc2)cc1COc1ccc(NC(C)=O)cc1 | inactive | inactive
CCOC(=O)c1ccc(-n2cnc3cc(C(=O)N4CCCCC4)ccc32)cc1 | inactive | inactive
O=C1CCCC2=C1C(c1[nH]ncc1Cl)N=C(Nc1ccccn1)N2 (centres undefined) | inactive | inactive
Cc1cccc2oc(NC3=NC(c4[nH]ncc4Cl)C4=C(CCCC4=O)N3)nc12 (centres undefined) | inactive | inactive
Nc1ccccc1CNc1ccc(S(=O)(=O)Nc2nccs2)cc1 | inactive | inactive
O=C(Nc1nc2cc(C(F)(F)F)ccc2s1)c1ccc(-c2cccc([N+](=O)[O-])c2)o1 | inactive | inactive
